Source: PubChem (National Center for Advancing Translational Sciences (NCATS))
Compounds with a hit are over-represented: about 6.6% of the library has one in this group of screens.
RGS4 inhibitor = Inhibitors of Regulator of G Protein Signaling (RGS) 4: qHTS | Regulator of G-protein signaling 4 (Homo sapiens), P49798 | Transcreener GDP fluorescence polarization, RGS4-accelerated GTP hydrolysis | Potency, µM (titrated, usually from 114 µM), without a hit: at the top dose activity change, negative = inhibition, most hits filed as inhibitors | actives 0.039% (n = 390,000); further: on the % scale 0 is the no-effect control and ±100 the full control effect; nearly all actives have a fitted effect of over 75% in size
Target sequence (P49798 whole entry, looked up): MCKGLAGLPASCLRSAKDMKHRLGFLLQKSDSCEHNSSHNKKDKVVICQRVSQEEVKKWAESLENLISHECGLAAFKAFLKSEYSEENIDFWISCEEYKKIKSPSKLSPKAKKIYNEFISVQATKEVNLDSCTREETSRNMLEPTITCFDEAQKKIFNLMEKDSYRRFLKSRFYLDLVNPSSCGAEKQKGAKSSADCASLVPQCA
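MLSMR compounds (23 nl, pin-transferred) preincubated 10 min at room temperature with a 500nM (2x) first reagent, then RGS4 at 900nM (2x) plus Transcreener GDP mix added; fluorescence polarization (620/688 nm) read before and after 90 min at 30 °C.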
SW480 rereplic = A quantitative high throughput screen for small molecules that induce DNA re-replication in SW480 colon adenocarcinoma cells. actives 1.8% (n = 340,000). SW480 DNA re-replication, Hoechst DNA content imaging, 48 h. Potency, µM (titrated, usually from 46.1 µM), inactives show top-dose re-replication activation, most hits filed as activators. AID 624297, 2012; further: % of control where 0% means no effect; nearly all actives have a fitted effect of over 55% in size
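Image-based DNA-content assay: after two days of treatment, nuclei were labelled with the DNA dye Hoechst and imaged, and hits were compounds raising the count of nuclei showing high fluorescence intensity.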
KB-V1 cytotox = qHTS assay for MDR1-selective chemotherapeutics: Primary screen using the drug-selected MDR subline cells KB-V1 | actives 3.4% (n = 400,000) | Potency, µM (series often up to 46.1 µM), usual class: cytotoxic | KB-V1 MDR cells viability, CellTiter-Glo, 72 h; further: on the % scale 0 is the no-effect control and ±100 the full control effect; nearly all actives have a fitted effect of over 60% in size
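KB-V1, DMEM (no phenol red) + 10% FBS; cpd pin-transferred, titration series; 72 h, 37 degrees C; CellTiter-Glo, luminescence. Data normalized, curve-fit.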
KB-3-1 tox = qHTS assay for MDR1-selective chemotherapeutics: Primary screen using the parental adenocarcinoma cell KB-3-1. AID 1347075, 2019. KB-3-1 viability, CellTiter-Glo ATP luminescence, 72 h. Potency, µM (series often up to 46.1 µM), most hits filed as cytotoxic. actives 1.4% (n = 400,000); further: on the % scale 0 is the no-effect control and ±100 the full control effect; nearly all actives have a fitted effect of over 60% in size
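Viability of parental KB-3-1 cells, measured by CellTiter-Glo luminescence, followed a 72 h incubation at 37 °C with pinned compounds in phenol-red-free DMEM containing 10% FBS.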
PTAP TSG101 blk = qHTS Assay for Iinhibitors of HIV-1 Budding by Blocking the Interaction of PTAP/TSG101 | 340,000 tested, under 10 active | Tumor susceptibility gene 101 protein (Homo sapiens), Q99816 | Potency, µM (top dose mostly 115 µM), for the others: top-dose activity change, negative = inhibition, most hits filed as inhibitors | Fluorescence polarization, FITC-PTAP peptide / Tsg101 binding; active means well fitted inhibition curve with a large enough effect in the main read-out, with a control signal flat, not every such curve was filed as active; inconclusive means small, poorly fitted or top-dose-only effect, or effect the other way, or a change in a side signal; inactive means no such curve, though single readings can be large or run the other way; further: % of control where 0% means no effect
Target sequence (Q99816 whole entry, looked up): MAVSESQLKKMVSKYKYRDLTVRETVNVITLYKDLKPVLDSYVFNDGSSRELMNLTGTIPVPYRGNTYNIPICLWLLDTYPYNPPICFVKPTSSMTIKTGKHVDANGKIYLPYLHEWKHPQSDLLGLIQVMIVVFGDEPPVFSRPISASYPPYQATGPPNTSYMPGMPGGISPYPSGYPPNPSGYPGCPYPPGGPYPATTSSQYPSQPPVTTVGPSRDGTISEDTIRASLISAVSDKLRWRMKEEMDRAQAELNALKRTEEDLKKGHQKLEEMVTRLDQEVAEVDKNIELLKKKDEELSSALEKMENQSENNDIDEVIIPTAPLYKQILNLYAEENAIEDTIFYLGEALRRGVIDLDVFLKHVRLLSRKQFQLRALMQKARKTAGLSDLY
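Compounds were pin-transferred onto Tsg101 binding domain (10 uM final) in HEPES pH 7.5 buffer, then FITC-PTAP peptide was added at 50 nM final. After 20 min at RT, polarization reported peptide displacement across a qHTS concentration series.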
MCF10A rerep = A quantitative high throughput screen for small molecules that induce DNA re-replication in MCF 10a normal breast cells; MCF 10A DNA re-replication, Hoechst nuclear intensity, 48 h; Potency, µM (titrated, usually from 46.1 µM), inactives show top-dose activity, positive = re-replication, usual class: activators; actives 2.9% (n = 350,000); further: % of control where 0% means no effect; nearly all actives have a fitted effect of over 50% in size
Active calls of the source: *; i = inactive; u = inconclusive; x = no result shown; ! = not confirmed by another sample; [ ] = another dose, or the depositor's remark. Unless noted, the call rests on the fitted dose curve; in most records, active means well fitted curve in the direction sought with a large enough effect; inconclusive means small, poorly fitted or top-dose-only effect, or another doubt; inactive means no such curve, though single readings can be large; an effect the other way counts as inactive or inconclusive. Potency means the concentration at half of the fitted maximal effect.

SMILES | RGS4 inhibitor | SW480 rereplic | KB-V1 cytotox | KB-3-1 tox | PTAP TSG101 blk | MCF10A rerep
O=C(COC(=O)c1ccc(F)c([N+](=O)[O-])c1)NC(=O)NCc1ccccc1 | -18% | u | u | i | -2% | 21µM*
Cc1ccc(NC(=O)c2ccc(C(=O)c3ccccc3)cc2)nc1 | -7% | u | u | 15µM* | -3% | 1%
C=CCNC(=O)c1c(N)n(-c2cccc(S(N)(=O)=O)c2)c2nc3ccccc3nc12 | -3% | 4.1µM* | i | u | -2% | 3.3µM*
O=C(Nc1ccc2ccccc2c1)c1nc(S(=O)(=O)Cc2ccccc2F)ncc1Cl | x | x | i | i | x | x
CCOc1ccc(OCC)c(-c2c(=O)n(OCc3ccccc3C(=O)OC)c3ccccc3[n+]2[O-])c1 | 1% | 0% | 3.7µM* | i | -5% | 4%
Cc1c(C(=O)N2CCN(CC(=O)Nc3ccccc3Cl)CC2)oc2ccc(Br)cc12 | 19% | -11% | i | i | -1% | 23µM*
CCCN1CNc2c(c(=O)[nH]c(=S)n2CCc2c(Cl)cccc2Cl)C1 | -34% | x | x | x | x | x
C[C@H](N)CCCP(=O)(O)O | i | x | x | x | x | x
Cc1ccc(NC(=O)COC(=O)c2ccccc2Cl)cc1S(=O)(=O)N(C)C | -9% | -2% | i | i | -1% | -4%
Nc1nc2c(ncn2C2C[C@H](O)[C@@H](CO)O2)c(=O)[nH]1 (some centres not stated) | -10% | 0% | i | i | -1% | 2%
CCOC(=O)c1cnc2cc(C(F)(F)F)ccc2c1Nc1ccc(F)cc1F | -5% | x | i | i | x | x
ClC(Cl)c1nnc(-c2ccccc2)c(-c2c[nH]c3ccccc23)n1 | 0% | 1% | u | i | -2% | 26µM*
Cc1[nH]n(-c2ccccc2)c(=O)c1/C=N/N1C(=O)c2cccc3cccc(c23)C1=O | u | u | 7.3µM* | u | -4% | 14%[9.22 µM]
CCNC(=S)N/N=C/c1cccc(OCc2c(F)cccc2Cl)c1 | 5% | 1% | 21µM* | u | -1% | u
CCCCC[n+]1cccc2c3ccccc3ccc21 | 3% | -5% | i | u | -2% | 8%
CC(C(=O)NC(=O)NC1CCCCC1)N1CCN(c2ccccn2)CC1 (configuration not stated) | -20% | -2% | u | i | -2% | 15%
CC(=O)N/C(=C\c1ccccc1)C(=O)OCC(=O)Nc1ccc(C)c(S(=O)(=O)N(C)C)c1 | 3% | 5.8µM* | u | i | 1% | 7%
Cc1cccc(Oc2ccccc2NC(=O)CSCC(=O)Nc2cc(C)on2)c1 | 8% | -3% | 7.3µM* | u | 0% | 19%
O=C1CC(c2ccccc2)Sc2ccccc2N1Cc1ccccc1F (configuration not stated) | 15% | x | u | u | x | x
CC1CCCCN1C(=O)CCC(=O)Nc1nnc(C(F)(F)F)s1 (configuration not stated) | -13% | u | i | i | 2% | 23µM*
O=C(NCCc1ccc(Cl)cc1)Nc1ccc(Cl)cc1 | 10% | -16% | i | i | -2% | 8%
CN(Cc1ccc(C(F)(F)F)cc1)C(=O)c1ccc(Oc2ccccc2)cc1 | -29% | -2% | i | u | 1% | 16µM*
N#Cc1c(NC(=O)CSc2nnnn2C2CCCCC2)sc2c1CCCC2 | -13% | -2% | 23µM* | i | 1% | 27%
Cc1ccccc1CSCCNC(=O)c1ccccc1 | -9% | 1% | 16µM* | i | -3% | 9%
Cc1ccccc1OCC(=O)NCC(=O)OCC(=O)c1ccc(F)cc1 | 1% | x | i | i | x | x
SMILES | RGS4 inhibitor | SW480 rereplic | KB-V1 cytotox | KB-3-1 tox | PTAP TSG101 blk | MCF10A rerep
O=C(NCCCN1CCOCC1)NC1CCCCC1 | 15% | u | i | i | 3% | -6%
COc1ccc(C)cc1S(=O)(=O)NCC(c1cccs1)S(=O)(=O)c1ccc(C)cc1 (configuration not stated) | -19% | x | x | x | x | x
C=C1C(n2cnc3c(=O)[nH]c(N)nc32)C[C@H](O)[C@H]1CO (some centres not stated) | x | -8% | x | x | x | 1%
CC(C)OCCCNC(=O)c1c(N)n(/N=C/c2ccccn2)c2nc3ccccc3nc12 | -6% | 21µM* | u | i | -6% | 4.1µM*
CCN1C=CC(=C2C(=O)c3ccccc3C2=O)C=C1 | -10% | -6% | 8.2µM* | 15µM* | -8% | 5%
CCOc1ccc(C2=Nc3ccccc3C(c3ccc(N4CCOCC4)cc3)=NN2)cc1 | -12% | 21µM* | 4.1µM* | 16µM* | -5% | 16µM*
CCOCCCNC(=O)NC(CCC(C)C)c1c(-n2cccc2)sc2c1CCN(C)C2 (configuration not stated) | 13% | x | x | x | x | x
O=c1c2ccccc2n(CC(O)CN2CCCCC2)c2ccccc12 (configuration not stated) | 2% | 7.3µM* | u | i | -3% | 21µM*
Cc1cc(Cl)ccc1NC(=O)C1CCN(c2nnc(-n3c(C)ccc3C)s2)CC1 | -14% | x | x | x | x | x
CN(Cc1ccc(Cl)cc1)C(=O)CCl | -17% | u | u | 16µM* | 1% | u
CC1(C)Cc2c(sc3nc(SCC(=O)NCc4ccco4)n(-c4ccccc4)c(=O)c23)CS1 | 8% | -1%[9.22 µM] | i | i | -5% | 7.1µM*
COC(=O)c1sccc1-c1ccc(C(=O)Nc2ccccc2)o1 | -21% | -3% | 13µM* | u | -3% | 13%
COc1cccc(-c2cnc3c(NC=O)cc(-c4cc(OC)c(OC)c(OC)c4)cn23)c1 | x | x | u | i | x | x
C(=C1C=c2ccccc2=C1)c1ccc(N=Nc2ccc(C=C3C=c4ccccc4=C3)cc2)cc1 | x | x | i | i | x | x
Cn1c(=O)c2sccc2n2c(CCC(=O)Nc3ccc(F)cc3)nnc12 | 9% | x | i | i | x | x
